Hits are enriched below; roughly 21% of the tested compounds scored in any of these assays.
Sm TGR inh = qHTS Assay for the Inhibitors of Schistosoma Mansoni Peroxiredoxins; Schistosoma mansoni thioredoxin glutathione reductase (TGR), Q962Y6; purified TGR, DTNB reduction, TNB absorbance 405 nm; Potency, µM (series often up to 114 µM), hits mostly inhibitors; 3% of 360,000 active; AID 485364, 2010; note: nearly all actives have a fitted effect of over 60% in size
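Kinetic colorimetric format: TGR-catalysed, NADPH-driven DTNB reduction monitored via TNB absorbance. Enzyme dispensed at 20 nM; compound exposure 15 min at room temperature before reaction start.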
Shiga toxin inh = A qHTS for Small Molecule Inhibitors of Shiga Toxin | Vero cells, Shiga toxin protein synthesis inhibition reporter | inhibition, % at 38.7 µM | 9.2% of 290,000 active | AID 2315, 2010; in the data active = inhibition mostly above about 28%, no sharp cut-off; inactive = mostly below about 43%
Pf growth 48h = Primary qHTS for delayed death inhibitors of the malarial parasite plastid, 48 hour incubation. AID 504832, 2011. 5.9% of 310,000 active. P. falciparum luciferase growth in erythrocytes, 48 h. Potency, µM (highest dose often 28.7 µM), usual class: inhibitors
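Growth was read as firefly luciferase luminescence after a 48 h, 37 C, 5% CO2 exposure of compounds to reporter-bearing P. falciparum cultures (0.1% parasitemia, 2% hematocrit final) in Albumax-supplemented RPMI 1640.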
Pf growth 96h = Primary qHTS for delayed death inhibitors of the malarial parasite plastid, 96 hour incubation | P. falciparum luciferase reporter growth, 96 h | Potency, µM (top dose mostly 28.7 µM), usual class: inhibitors | 6.9% of 320,000 active | AID 504834, 2011
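P. falciparum expressing integrated firefly luciferase grown in erythrocytes (2% hematocrit, 0.05% parasitemia final) with compounds for 96 hours at 37 C, 5% CO2. Growth inhibition read as loss of luminescence after adding luciferase detection reagent.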
NS1 function inh = qHTS Assay for Inhibitors of Influenza NS1 Protein Function; 0.4% of 270,000 active; Potency, µM (highest dose often 46.1 µM); calls by dose curve; note: actives are rising curves; nearly all actives have a fitted effect of over 50% in size
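Read-out: OD600 growth recovery of NS1-expressing budding yeast. Cells grown overnight at 30C in -URA glucose medium, washed, resuspended and diluted 1:100 in 2% galactose assay medium, pH 6.0. Same strain lacking NS1 served as positive control.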
Cycloheximide cs = Cycloheximide Counterscreen for Small Molecule Inhibitors of Shiga Toxin | cell reporter, cycloheximide protein synthesis inhibition counterscreen | max response, % | 12% of 300,000 active | AID 2314, 2010; in the data active = max response mostly above about 13%, no sharp cut-off; inactive = mostly below about 14%; note: read at 38.3 µM for the half of the compounds with a filed dose
Each line names hits and unclear results; the compound was inactive in the other large screens. Unless noted, calls come from the whole dose curve; as a rule, active = well fitted curve in the direction sought with a large enough effect; inconclusive = small, poorly fitted or top-dose-only effect, or another doubt; inactive = no such curve, though single readings can be large; an effect the other way counts as inactive or inconclusive.

N#Cc1cccc(C(c2nnnn2C2CCCC2)N2CCC(Cc3ccccc3)CC2)c1 (stereo unspecified)	Pf growth 48h 5.22µM
O=C(OCN1C(=O)c2ccccc2C1=O)c1cccnc1SC(F)F	none
Cc1ccc(CNC(=O)CC(C)S(=O)(=O)c2ccc3c(c2)NC(=O)CS3)o1 (stereo unspecified)	Sm TGR inh 14µM, Pf growth 96h inconclusive
CS(=O)(=O)N(CC(=O)Nc1ccccc1Cl)c1ccc(Cl)cc1	none
CCOC(=O)c1sc(-c2ccc(Br)cc2)cc1N	Shiga toxin inh 114, Cycloheximide cs 54
Cc1cc(=O)oc2cc(NC(=O)c3cc(F)ccc3F)ccc12	none (no result: Shiga toxin inh, NS1 function inh, Cycloheximide cs)
CCOc1ccc(-c2cc(C(=O)NCc3ccccc3Cl)c3ccccc3n2)cc1	none (no result: Shiga toxin inh, Pf growth 48h, Pf growth 96h, NS1 function inh, Cycloheximide cs)
O=c1c(C=NCCCn2ccnc2)c(-c2ccccc2)[nH]n1-c1nc2ccccc2s1	Pf growth 48h 10µM (no result: Pf growth 96h)
Cc1ccc(NC(=O)CSc2nnc(CNC(=O)c3ccco3)o2)cc1	none (no result: NS1 function inh)
O=C1CN(C(=O)OCc2ccccc2)c2ccccc2N1	Pf growth 96h inconclusive, Cycloheximide cs 26
CCc1nn2c(=O)cc(COC(=O)C3CCCCC3)nc2s1	none (no result: Shiga toxin inh, Pf growth 48h, Pf growth 96h, NS1 function inh, Cycloheximide cs)
COc1ccccc1CNC(=O)CN1C(=O)CSc2ccc(S(=O)(=O)N3CCCC3)cc21	Pf growth 48h 13µM, Pf growth 96h inconclusive (no result: NS1 function inh)
Cc1cc(C2CCCCC2)n(O)c(=O)c1	Pf growth 48h 0.74µM, Pf growth 96h 0.47µM (no result: Shiga toxin inh, NS1 function inh, Cycloheximide cs)
CCCCNC(=O)C(c1ccc(OCC(=O)OC)c(C(=O)OC)c1)N(CCc1ccccc1)C(=O)CCCCCN1C(=O)NC(c2ccc(-c3ccccc3)cc2)C(C(=O)OCc2ccccc2)=C1C (stereo unspecified)	Pf growth 48h 1.9µM, Pf growth 96h 2.1µM, NS1 function inh inconclusive
Cc1ccc(C(=O)/C=C/c2cc(Br)cc(Br)c2O)o1	Sm TGR inh 1.6µM
COc1ccc(C[C@H](N)C(=O)N[C@H]2[C@@H](O)[C@H](n3cnc4c(N(C)C)ncnc43)O[C@@H]2CO)cc1	Pf growth 48h 0.1µM, Pf growth 96h 0.17µM (no result: Shiga toxin inh, NS1 function inh, Cycloheximide cs)
CS(=O)(=O)N(Cc1cccc(CN(C(C(=O)O)c2ccccc2)S(C)(=O)=O)c1)C(C(=O)O)c1ccccc1 (stereo unspecified)	Sm TGR inh 5.01µM
Cc1nc(C(C)NC(=O)c2cc(COc3ccc(F)c(F)c3)on2)cs1 (stereo unspecified)	Cycloheximide cs 18
COc1ccc(NC(=O)C(CC(=O)O)C(C)c2ccccc2)cc1 (stereo unspecified)	none (no result: NS1 function inh)
Cc1ccccc1NC(=O)CSc1nc2n(n1)CCCCC2	none
CC(C)(C)NC(=O)CSc1ccc(S(=O)(=O)N2CCOCC2)cn1	Pf growth 48h inconclusive, Pf growth 96h inconclusive (no result: Shiga toxin inh, NS1 function inh, Cycloheximide cs)
COc1ccc(N(CC(=O)N2CCN(c3cccc(C)c3C)CC2)S(=O)(=O)c2c(C)noc2C)cc1	Pf growth 48h 8.28µM, Pf growth 96h 13.1µM
CCSc1nnc(NC(=O)NC(C)(C(F)(F)F)C(F)(F)F)s1	Pf growth 48h inconclusive, Pf growth 96h inconclusive
COc1ccc(/C=N/NC(=O)c2ccc(C)cc2)cc1CN1CCN(c2ccc(F)cc2)CC1	none
COc1ccc(/C=N/n2c(=S)n(C)c3ccccc32)cc1OC	none (no result: Pf growth 96h)
COc1ccc(Cl)cc1Nc1nc(-c2sc(NC(=O)c3ccccc3)nc2C)cs1	Pf growth 48h 1.85µM, Pf growth 96h 2.94µM
Cc1cc(C(=O)CSc2nnc(N)s2)c(C)n1Cc1ccco1	Shiga toxin inh 57, Cycloheximide cs 39 (no result: NS1 function inh)
CC(=O)N1CCCN(Cc2cn(-c3cc(C)ccc3C)nc2-c2ccccc2)CC1	Pf growth 48h 17µM
COc1cc(-c2cc(C(=O)NCc3ccc(S(N)(=O)=O)cc3)c3ccccc3n2)cc(OC)c1OC	Pf growth 48h inconclusive, Pf growth 96h inconclusive
COc1ccc2nc(NC(=O)c3ccc(F)cc3)sc2c1	Pf growth 96h inconclusive, Cycloheximide cs 27 (no result: Shiga toxin inh)
CCOc1cc(CN2CCC(CO)(Cc3cccc(C(F)(F)F)c3)CC2)ccc1OC	Pf growth 48h inconclusive, Pf growth 96h 10µM
COCCNS(=O)(=O)c1cc(C)c(C)cc1C	Pf growth 96h inconclusive
CCOc1ccc(-c2nnc3sc(COc4ccccc4)nn23)cc1	Pf growth 96h 12µM
COc1cc(C(=S)N2CCN(c3ccccc3Cl)CC2)cc(O)c1O	Pf growth 48h inconclusive, Pf growth 96h inconclusive (no result: NS1 function inh)
Cc1ccccc1Nc1nnc(-c2ccc(C)c(S(=O)(=O)NCC3CCCO3)c2)c2ccccc12 (stereo unspecified)	none (no result: Shiga toxin inh, Pf growth 48h, Pf growth 96h, NS1 function inh, Cycloheximide cs)
Cc1ccc(C(C)C)c(OCC(O)CNC2CCCC2)c1 (stereo unspecified)	Pf growth 48h 5.2µM
CCC1C(=O)NCCN1Cc1nc(-c2ccc(C)s2)oc1C (stereo unspecified)	Sm TGR inh 40µM, Pf growth 96h inconclusive
C/C(=N\NC(=S)Nc1ccc(F)cc1)C1CC1	Pf growth 48h inconclusive, Pf growth 96h 12µM, Cycloheximide cs 29
Cn1cnnc1SCC(=O)NN(c1ccccc1)c1ccccc1	none
Cc1csc(NC(=O)c2cccnc2)n1	none
COc1ccc(-c2csc(NC3OC(=O)c4c3ccc(OC)c4OC)n2)cc1OC (stereo unspecified)	Pf growth 96h inconclusive, Cycloheximide cs 12
COc1ccc(-c2ncncc2-c2ccc(Cl)cc2)c(O)c1	Pf growth 48h 8.3µM, Pf growth 96h 7.4µM
COc1cc(OC)cc(-c2c(-c3ccsc3)c3cc(Br)ccc3n2C)c1	Pf growth 48h inconclusive, Pf growth 96h inconclusive (no result: Shiga toxin inh, NS1 function inh, Cycloheximide cs)
COc1ccccc1-n1ccnc1SCC(=O)NCC1CCCO1 (stereo unspecified)	Pf growth 96h inconclusive
CC(C)(C)NC(=O)COC(=O)c1snc(C(=O)NC2CCCCC2)c1N	Shiga toxin inh 37, Cycloheximide cs 18
N#C/C(=C\c1coc2ccccc2c1=O)C(N)=S	Sm TGR inh inconclusive, Pf growth 96h inconclusive (no result: NS1 function inh)
O=C(Nc1cc(N2CCOCC2)ncn1)c1ccc(F)cc1	Shiga toxin inh 75, Pf growth 96h inconclusive, Cycloheximide cs 33
CCN(CC)C(=O)CC(c1ccc(N(C)C)cc1)c1c(OC)cc(OC)c2ccc(=O)oc12 (stereo unspecified)	Pf growth 48h 8.28µM, Pf growth 96h 10.4µM
Cn1c(-c2ccc(CN3CCCCC3)o2)nc2ccccc21	Sm TGR inh inconclusive, Shiga toxin inh 84, Cycloheximide cs 26
CC(OC(=O)Cn1[nH]c(=O)c2ccccc2c1=O)C(=O)Nc1cccc(Cl)c1 (stereo unspecified)	none (no result: Shiga toxin inh, NS1 function inh, Cycloheximide cs)
O=C(CCl)NC1CCCc2ccccc21 (stereo unspecified)	Sm TGR inh 25.1µM, Pf growth 48h 11.7µM
Cc1nnc(NC(=O)c2sc3nc(-c4cccs4)cc(C(F)(F)F)c3c2N)s1	Shiga toxin inh 57.4, Cycloheximide cs 41.5
O=C(CC1(O)C(=O)Nc2ccccc21)c1cccc(-n2cccc2)c1 (stereo unspecified)	none
O=C(Nc1ccccc1)C1=C[C@H](c2coc3ccccc3c2=O)C[C@H](OCc2ccc(CO)cc2)O1	Pf growth 48h inconclusive, Pf growth 96h inconclusive
